Records with an inconclusive call do not appear. Activity calls are given as the source filed them. Calls follow the shape of the dose curve; as a rule, active = well fitted activation curve with a large enough effect; inconclusive = small, poorly fitted or top-dose-only effect; inactive = flat fitted curve, though single readings scatter.
Assay: qHTS for Inhibitors of Cell Surface uPA Generation: Confirmatory Assay for Cherry-picked Compounds
Conditions: cell surface uPA activity generation, qHTS confirmation; series mostly up to 115 µM
In short: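 RAW 264.7 cells at 4000/well, incubated overnight, then treated with compounds. After 24 h at 37 C, viability was read by ATPlite luminescence. An increase in signal indicates blocked uPA-dependent LF entry.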

Potency, inactive:
Cc1cc(C)cc(NC(=O)C(OC(=O)c2ccc(O)cc2)c2ccccc2)c1 (centres undefined)
Cc1ccc(/C=C/C(=O)O)cc1S(=O)(=O)N1CCc2ccccc21
CCOC(=O)C1CCN(C(=O)COC(=O)c2c(C)c(CC)nc3ccccc23)CC1
C=CCNC(=S)NCC=C
Cc1c(NC(=O)C(C)OC(=O)CCC2CCCC2)c(=O)n(-c2ccccc2)n1C (centres undefined)
COc1ccc2nc(C)cc(Nc3ccccc3O)c2c1
CCC(=O)N(Cc1cc2ccc(C)cc2[nH]c1=O)c1ccccc1OC
Cc1[nH]c2ccc(C(=O)OC(C)C(=O)NC3CCCCC3C)cc2c1C (centres undefined)
COc1ncnc(NS(=O)(=O)c2ccc(N)cc2)c1OC
CSCC[C@H](NC(=O)[C@H](Cc1ccccc1)n1c(=O)[nH]c2ccccc2c1=O)C(=O)N1CCC[C@@H]1C(=O)O
CC(=O)Nc1ccc(NC(=O)CCCCCN2C(=O)c3ccccc3C2=O)cc1
O=C(COC(=O)Cn1cnc2ccccc21)NCc1ccc(F)cc1
CC1CC(=O)Nc2ccccc2N1C(=O)Cn1cnc2ccc(Br)cc2c1=O (centres undefined)
COc1ccc(NC(=O)CCNS(=O)(=O)c2ccccc2F)cc1S(=O)(=O)N1CCOCC1
CCOCCOc1cc(NCc2ccccc2)c2ncn(C(C)C)c2c1
O=C(C[n+]1ccccc1)Nc1ccccc1C(F)(F)F
COc1ccc(/C(N)=N/OC(=O)Cc2ccccc2OC)cc1
COc1ccc(CCNC(=O)Cn2cccc2C(=O)c2ccccc2)c(OC)c1
CC(C)NC(=O)NC(=O)CN1C(=O)NC(Cc2c[nH]c3ccccc23)C1=O (centres undefined)
Clc1ccccc1N1CCN(c2ncnc3nc[nH]c23)CC1
O=C(CCc1ccccc1)NNC(=O)c1cccc(F)c1
COc1ccc(NS(=O)(=O)c2cc3c(cc2C)NC(=O)CO3)c(OC)c1
CCc1nccn1CCC(=O)N1CCc2c([nH]c3ccccc23)C1CC(C)C (centres undefined)
COc1ccc(NS(=O)(=O)c2cc(NS(=O)(=O)c3cc(C(=O)O)ccc3OC)ccc2C)cc1
COc1ccc(Cc2nnc(Nc3ccc(C)cc3)o2)cc1OC
Cc1cccc(CCNC(=O)Cc2ccc(NC3=NC4CS(=O)(=O)CC4S3)cc2)c1 (centres undefined)
CC(/C=C/C1(O)C(C)CC(O)CC1(C)C)OC1OC(CO)C(O)C(O)C1O (centres undefined)
Cc1cc2c(cc1S(=O)(=O)Nc1ccc(F)cc1)n(C)c(=O)c(=O)n2C
COc1cc(C(C)=O)ccc1OCc1cn(CC(=O)c2ccc(O)cc2)nn1
Fc1cccc(Cl)c1CSc1ccc(-c2cccnc2)nn1
O=C(CCN1CCN(c2ccccc2F)CC1)Nc1ccc(F)cc1
COc1cc(CN2CCN(S(=O)(=O)c3ccccc3)CC2)cc(OC)c1OC
COc1ccc([C@@H]2[C@@H]3C(=O)N(C(C)(C)C)C(=O)[C@@H]3[C@]3(C)C(=O)N(c4cccc(Cl)c4)C(=O)N23)cc1
CN(CCCNC(=O)Cn1cccc1C(=O)c1ccccc1)C1CCCCC1
COc1cccc(CN(C)C(=O)c2cc(S(=O)(=O)N3CCCC3)ccc2C)c1OC
CC1(C)Oc2ccc3ccc(=O)oc3c2[C@@H](O)[C@H]1O
COc1cccc(C(=O)Cn2c(NCCCO)nc3ccccc32)c1
CCOC(=O)c1ccccc1N=Cc1c(O)c2ccccc2oc1=O
Cc1ccc(S(=O)(=O)NCC(=O)N/N=C/c2ccc(Cl)cc2)cc1

From PubChem BioAssay AID720519 (National Center for Advancing Translational Sciences (NCATS), 2013)
